Experimental data taken from the supplement of paper PMC12669032.
Values without a mark were called inactive.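 The calls were made as follows: active = AUC reduced over 20% with Padj below 0.05 in at least 2 of 3 replicates; inactive = otherwise.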

Columns and labels:
Assay in all cases: growth AUC relative to DMSO control (median of replicates) (fraction); higher = more growth (less inhibition), active = hit call of the paper
Conditions in all cases: 20 µM; 24 h
Akkermansia muciniphila = tested on: Akkermansia muciniphila
Method in brief: (§1)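 OD600 was recorded every hour for 24 h in anaerobic monocultures of gut bacteria kept at 37 °C in mGAM, seeded at OD600 0.05 and given 20 µM compound in 1% DMSO. The area under each growth curve was scaled to the plate median of solvent-only wells, or to row and column medians for the industrial chemical plate. Before this step, the minimum OD was set to 0. Reported values are medians of three biological replicates run on separate days.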

Bacteroides caccae = tested on: Bacteroides caccae
Method in brief: as §1

Bacteroides clarus = tested on: Bacteroides clarus
Method in brief: as §1

Bacteroides dorei = tested on: Bacteroides dorei
Method in brief: as §1

Bacteroides stercoris = tested on: Bacteroides stercoris
Method in brief: as §1

[1] = tested on: Bacteroides thetaiotaomicron
Method in brief: as §1

Bacteroides uniformis = tested on: Bacteroides uniformis
Method in brief: as §1

[2] = tested on: Bifidobacterium longum subsp. longum
Method in brief: as §1

Clostridium difficile = tested on: Clostridium difficile
Method in brief: as §1

Collinsella aerofaciens = tested on: Collinsella aerofaciens
Method in brief: as §1

Coprococcus comes = tested on: Coprococcus comes
Method in brief: as §1

Escherichia coli ED1a = tested on: Escherichia coli ED1a
Method in brief: as §1

Escherichia coli IAI1 = tested on: Escherichia coli IAI1
Method in brief: as §1

Eubacterium rectale = tested on: Eubacterium rectale
Method in brief: as §1

[3] = tested on: Fusobacterium nucleatum subsp. animalis
Method in brief: as §1

Lactobacillus gasseri = tested on: Lactobacillus gasseri
Method in brief: as §1

Lactobacillus paracasei = tested on: Lactobacillus paracasei
Method in brief: as §1

Odoribacter splanchnicus = tested on: Odoribacter splanchnicus
Method in brief: as §1

[4] = tested on: Parabacteroides distasonis
Method in brief: as §1

Parabacteroides merdae = tested on: Parabacteroides merdae
Method in brief: as §1

| SMILES | growth AUC (Akkermansia muciniphila) | growth AUC (Bacteroides caccae) | growth AUC (Bacteroides clarus) | growth AUC (Bacteroides dorei) | growth AUC (Bacteroides stercoris) | growth AUC [1] | growth AUC (Bacteroides uniformis) | growth AUC [2] | growth AUC (Clostridium difficile) | growth AUC (Collinsella aerofaciens) | growth AUC (Coprococcus comes) | growth AUC (Escherichia coli ED1a) | growth AUC (Escherichia coli IAI1) | growth AUC (Eubacterium rectale) | growth AUC [3] | growth AUC (Lactobacillus gasseri) | growth AUC (Lactobacillus paracasei) | growth AUC (Odoribacter splanchnicus) | growth AUC [4] | growth AUC (Parabacteroides merdae) |
| --- | --- | --- | --- | --- | --- | --- | --- | --- | --- | --- | --- | --- | --- | --- | --- | --- | --- | --- | --- | --- |
| O=S1(=O)OCC2C(CO1)C1(Cl)C(Cl)=C(Cl)C2(Cl)C1(Cl)Cl (stereo not given) | 1.39 | 0.997 | 0.945 | 0.962 | 0.765 | 0.984 | 0.914 | 1.11 | 1 | 0.993 | 1.01 | 0.991 | 1 | 1.01 | 0.935 | 0.919 | 1.02 | 1.02 | 1.09 | 0.955 |
| O=[N+]([O-])C(Br)(CO)CO | 0.966 | 0.987 | 1.01 | 1.03 | 1.01 | 0.962 | 0.976 | 0.991 | 0.996 | 1.01 | 0.925 | 1 | 0.987 | 0.949 | 1 | 0.958 | 0.999 | 1 | 1.03 | 0.998 |
| ClC1=C(Cl)C(Cl)(C2(Cl)C(Cl)=C(Cl)C(Cl)=C2Cl)C(Cl)=C1Cl | 1.27 | 0.926 | 0.93 | 0.895 | 0.809 | 0.856 | 0.875 | 0.94 | 1 | 0.823 | 1.05 | 1.04 | 1.01 | 0.861 | 1.13 | 1.01 | 0.987 | 1 | 0.958 | 0.863 |
| CC(C)[C@@H](Nc1ccc(C(F)(F)F)cc1Cl)C(=O)OC(C#N)c1cccc(Oc2ccccc2)c1 (stereo not given in full) | 1.09 | 1.02 | 1.04 | 1.04 | 1.01 | 0.994 | 1.01 | 1.02 | 1.04 | 0.933 | 0.988 | 1 | 1.05 | 1.04 | 1.06 | 1.02 | 1.04 | 1.05 | 1.09 | 1.03 |
| O=C(O)CNCP(=O)(O)O | 1.07 | 1.06 | 0.999 | 0.981 | 1.08 | 1.02 | 0.977 | 1.05 | 1.06 | 0.997 | 1 | 1 | 1 | 1.01 | 1.08 | 1.04 | 0.949 | 1.08 | 1.01 | 1.04 |
| COc1ncc(F)c2nc(S(=O)(=O)Nc3c(F)cccc3F)nn12 | 0.991 | 1.02 | 0.985 | 1.01 | 1.13 | 0.974 | 1 | 1.01 | 0.994 | 1.01 | 1.03 | 1.01 | 0.989 | 1 | 1.02 | 1.01 | 1 | 0.992 | 0.983 | 1.01 |
| CC(C)=CC1C(C(=O)OCc2cccc(Oc3ccccc3)c2)C1(C)C (mixture of isomers) | 1.21 | 0.961 | 0.994 | 0.917 | 1.01 | 1 | 0.991 | 0.864 | 1.02 | 0.914 | 0.992 | 0.975 | 0.974 | 1.06 | 1.11 | 0.767 | 1.02 | 1.03 | 0.924 | 0.956 |
| Oc1c(Br)cc(Br)cc1Br | 0.965 | 0.916 | 0.917 | 1.01 | 1.22 | 1.01 | 0.966 | 0.984 | 0.982 | 0.991 | 1.01 | 0.945 | 0.845 | 1 | 1.03 | 1.13 | 0.919 | 0.748 | 0.934 | 0.991 |
| Oc1ccccc1Cl | 0.985 | 1.01 | 0.993 | 1.01 | 1.05 | 0.983 | 0.988 | 0.99 | 0.995 | 1 | 0.975 | 1.01 | 1.01 | 0.921 | 0.994 | 1.05 | 0.883 | 0.906 | 0.995 | 1 |
| CCN(C(=O)n1nnn(-c2ccccc2Cl)c1=O)C1CCCCC1 | 0.87 | 0.84 | 0.508 (active) | 0.513 (active) | 0.118 (active) | 0.107 (active) | 0.0622 (active) | 0.988 | 0.992 | 0.925 | 0.942 | 0.969 | 0.989 | 0.956 | 1.01 | 1.01 | 0.827 | 0.97 | 0.682 (active) | 0.411 (active) |
| CCCN(CCC)c1c([N+](=O)[O-])cc(C(C)C)cc1[N+](=O)[O-] | 1.12 | 1.01 | 0.978 | 0.994 | 0.991 | 0.962 | 1.03 | 1.02 | 0.991 | 0.99 | 1.06 | 1.02 | 0.996 | 1.02 | 1 | 0.941 | 1.09 | 0.989 | 0.932 | 0.984 |
| Nc1ccncc1 | 0.943 | 0.997 | 0.997 | 1.04 | 1.02 | 0.981 | 0.987 | 0.911 | 1 | 1 | 0.95 | 0.99 | 0.983 | 0.949 | 0.969 | 0.897 | 1 | 0.974 | 1.02 | 1.02 |
| COP1(=S)OCc2ccccc2O1 (stereo not given) | 1.01 | 0.973 | 0.979 | 0.999 | 1.02 | 0.993 | 0.986 | 0.972 | 0.97 | 1.04 | 1 | 0.991 | 1 | 1.08 | 1.12 | 0.945 | 0.997 | 1.04 | 1.05 | 0.999 |
| Nc1ncn[nH]1 | 0.877 | 1.04 | 1.01 | 1.02 | 0.931 | 1.01 | 0.997 | 1.02 | 1.01 | 0.995 | 0.974 | 1.02 | 1.01 | 0.987 | 1.1 | 0.942 | 0.995 | 1.03 | 1.02 | 0.981 |
| Cc1occc1C(=O)Nc1ccccc1 | 0.899 | 1 | 0.958 | 1.04 | 0.952 | 1.02 | 1 | 1.02 | 1.05 | 0.959 | 0.977 | 0.966 | 0.953 | 1.16 | 0.933 | 0.973 | 0.925 | 0.985 | 0.971 | 0.998 |
| CCOP(=S)(OCC)SCn1c(=O)oc2cc(Cl)ccc21 | 0.99 | 0.921 | 0.94 | 0.936 | 0.831 | 0.945 | 0.927 | 0.943 | 0.978 | 0.991 | 1 | 0.981 | 0.974 | 1 | 0.93 | 0.918 | 0.994 | 0.979 | 0.892 | 0.955 |
